In PubChem BioAssay AID1159580 (chemical genetic matrix, 2015):
Hit rate of the full screen: of about 5,500 compounds, about 2,000 (36%) were called active. About 18% were inconclusive and are not listed. No stated cut-off is given here; in the data, active means normalized growth mostly below about 0.91 (no sharp cut-off); inconclusive means no clear call, values can overlap the other calls; inactive means mostly above about 0.92. The list shows a part of the results.

Assay: chemical genetic growth profiling, strain panel (AID 1159580);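 further: tested at 20 µM; growth read once vehicle control cultures reached saturation at 30 °C; 1 = growth at the plate median or of vehicle wells; lower values mean less growth of the strain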
Conditions: growth OD

Measured: normalized growth

CCN1CCCC(OC(=O)C(c2ccccc2)c2ccccc2)C1 (centres undefined)
inactive: S. cerevisiae deletion strains, locus YJR075W, strain HOC1, active compounds read low 1 | S. cerevisiae deletion strains, locus YKL009W, strain mrt4, active compounds read low 1.02 | S. cerevisiae deletion strains, locus YKL068W, active compounds read low 0.999 | S. cerevisiae deletion strains, locus YKL085W, strain MDH1 (second series), active compounds read low 1.01 | S. cerevisiae deletion strains, locus YKL085W, strain MDH1, active compounds read low 1.01 | S. cerevisiae deletion strains, locus YKL160W, strain elf1, active compounds read low 0.983 | S. cerevisiae deletion strains, locus YKL190W, strain CNB1, active compounds read low 1.01 | S. cerevisiae deletion strains, locus YKR001C, strain vps1, active compounds read low 1.02 | S. cerevisiae deletion strains, locus YKR026C, strain gcn3, active compounds read low 0.996 | S. cerevisiae deletion strains, locus YKR091W, strain srl3, active compounds read low 0.992 | S. cerevisiae deletion strains, locus YLL001W, strain dnm1, active compounds read low 0.971 | S. cerevisiae deletion strains, locus YLL026W, active compounds read low 0.992 | S. cerevisiae deletion strains, locus YLL041C, strain sdh2, active compounds read low 0.987 | S. cerevisiae deletion strains, locus YLR027C, strain aat2, active compounds read low 0.983 | S. cerevisiae deletion strains, locus YLR039C, strain RIC1, active compounds read low 1.07 | S. cerevisiae deletion strains, locus YLR058C, strain SHM2, active compounds read low 1.01 | S. cerevisiae deletion strains, locus YLR102C, strain apc9, active compounds read low 1.01 | S. cerevisiae deletion strains, locus YLR113W, strain HOG1, active compounds read low 0.958 | S. cerevisiae deletion strains, locus YLR221C, strain rsa3, active compounds read low 0.991 | S. cerevisiae deletion strains, locus YLR258W, strain gsy2, active compounds read low 0.977 | S. cerevisiae deletion strains, locus YLR262C, strain YPT6 (second series), active compounds read low 1.02 | S. cerevisiae deletion strains, locus YLR262C, strain YPT6, active compounds read low 1.08 | S. cerevisiae deletion strains, locus YLR268W, strain sec22, active compounds read low 1.01 | S. cerevisiae deletion strains, locus YLR320W, strain mms22, active compounds read low 0.982 | S. cerevisiae deletion strains, locus YLR330W, strain CHS5, active compounds read low 1.02 | S. cerevisiae deletion strains, locus YLR342W, strain FKS1 (second series), active compounds read low 1.01 | S. cerevisiae deletion strains, locus YLR342W, strain FKS1, active compounds read low 0.985 | S. cerevisiae deletion strains, locus YLR357W, strain rsc2, active compounds read low 0.933 | S. cerevisiae deletion strains, locus YLR370C, strain arc18, active compounds read low 0.994 | S. cerevisiae deletion strains, locus YLR371W, strain rom2, active compounds read low 1.01 | S. cerevisiae deletion strains, locus YLR384C, strain iki3, active compounds read low 0.983 | S. cerevisiae deletion strains, locus YLR418C, strain cdc73, active compounds read low 0.998 | S. cerevisiae deletion strains, locus YML016C, strain PPZ1, active compounds read low 1 | S. cerevisiae deletion strains, locus YML032C, strain rad52, active compounds read low 1.01 | S. cerevisiae deletion strains, locus YML120C, strain ndi1, active compounds read low 0.961 | S. cerevisiae deletion strains, locus YML124C, strain tub3, active compounds read low 1 | S. cerevisiae deletion strains, locus YMR058W, strain fet3, active compounds read low 0.982 | S. cerevisiae deletion strains, locus YMR078C, strain ctf18, active compounds read low 1 | S. cerevisiae deletion strains, locus YMR125W, strain sto1, active compounds read low 0.977 | S. cerevisiae deletion strains, locus YMR129W, active compounds read low 0.969 | S. cerevisiae deletion strains, locus YMR205C, strain PFK2, active compounds read low 0.984 | S. cerevisiae deletion strains, locus YMR223W, strain ubp8, active compounds read low 1.01 | S. cerevisiae deletion strains, locus YMR231W, strain pep5, active compounds read low 0.998 | S. cerevisiae deletion strains, locus YMR307W, strain GAS1, active compounds read low 1.09 | S. cerevisiae deletion strains, locus YNL067W, strain RPL9B, active compounds read low 1.01 | S. cerevisiae deletion strains, locus YNL071W, strain lat1, active compounds read low 0.973 | S. cerevisiae deletion strains, locus YNL153C, strain GIM3, active compounds read low 0.992 | S. cerevisiae deletion strains, locus YNL183C, strain NPR1, active compounds read low 0.943 | S. cerevisiae deletion strains, locus YNL209W, strain ssb2, active compounds read low 1.01 | S. cerevisiae deletion strains, locus YNL233W, strain BNI4, active compounds read low 1.01 | S. cerevisiae deletion strains, locus YNL248C, strain rpa49, active compounds read low 0.989 | S. cerevisiae deletion strains, locus YNL250W, strain rad50, active compounds read low 1 | S. cerevisiae deletion strains, locus YNL271C, strain bni1, active compounds read low 1.01 | S. cerevisiae deletion strains, locus YNL298W, strain CLA4, active compounds read low 1.01 | S. cerevisiae deletion strains, locus YNL307C, strain MCK1, active compounds read low 1.01 | S. cerevisiae deletion strains, locus YNL322C, strain KRE1 (second series), active compounds read low 0.992 | S. cerevisiae deletion strains, locus YNL322C, strain KRE1, active compounds read low 1.01 | S. cerevisiae deletion strains, locus YNR049C, strain mso1, active compounds read low 0.981 | S. cerevisiae deletion strains, locus YNR052C, strain pop2, active compounds read low 1.02 | S. cerevisiae deletion strains, locus YOL006C, strain TOP1, active compounds read low 0.982 | S. cerevisiae deletion strains, locus YOL012C, strain htz1 1.06 | S. cerevisiae deletion strains, locus YOL147C, strain pex11, active compounds read low 1 | S. cerevisiae deletion strains, locus YOR001W, strain rrp6, active compounds read low 0.973 | S. cerevisiae deletion strains, locus YOR061W, strain CKA2, active compounds read low 1.01 | S. cerevisiae deletion strains, locus YOR069W, strain VPS5, active compounds read low 1.01 | S. cerevisiae deletion strains, locus YOR070C, strain gyp1, active compounds read low 0.998 | S. cerevisiae deletion strains, locus YOR080W, strain dia2, active compounds read low 0.975 | S. cerevisiae deletion strains, locus YOR083W, strain WHI5, active compounds read low 0.98 | S. cerevisiae deletion strains, locus YOR106W, strain vam3, active compounds read low 0.988 | S. cerevisiae deletion strains, locus YOR136W, strain idh2, active compounds read low 1 | S. cerevisiae deletion strains, locus YOR144C, strain elg1, active compounds read low 0.996 | S. cerevisiae deletion strains, locus YOR184W, strain ser1, active compounds read low 1.04 | S. cerevisiae deletion strains, locus YOR231W, strain MKK1, active compounds read low 0.983 | S. cerevisiae deletion strains, locus YOR265W, strain rbl2, active compounds read low 0.995 | S. cerevisiae deletion strains, locus YOR270C, strain vph1, active compounds read low 0.987 | S. cerevisiae deletion strains, locus YOR290C, strain snf2, active compounds read low 0.98 | S. cerevisiae deletion strains, locus YOR316C, strain cot1, active compounds read low 1.01 | S. cerevisiae deletion strains, locus YPL051W, strain arl3, active compounds read low 0.988 | S. cerevisiae deletion strains, locus YPL055C, strain LGE1, active compounds read low 0.996 | S. cerevisiae deletion strains, locus YPL078C, strain atp4, active compounds read low 0.974 | S. cerevisiae deletion strains, locus YPL106C, strain sse1, active compounds read low 0.97 | S. cerevisiae deletion strains, locus YPL240C, strain hsp82, active compounds read low 0.991 | S. cerevisiae deletion strains, locus YPL256C, strain CLN2, active compounds read low 0.979 | S. cerevisiae deletion strains, locus YPR119W, strain clb2, active compounds read low 1.01 | S. cerevisiae deletion strains, locus YPR141C, strain kar3, active compounds read low 1 | S. cerevisiae deletion strains, locus YPR163C, strain tif3, active compounds read low 1 | S. cerevisiae deletion strains, locus YPR167C, strain met16, active compounds read low 1.01 | S. cerevisiae deletion strains, strain wtn01, active compounds read low 1 | S. cerevisiae strains, strain wild type, active compounds read low 1.01
